Holding throughout (test): DAPPL (digital affinity profiling via proximity ligation, sequencing); 10 mM Tris-HCl pH 7.5, 50 mM NaCl, 1 mM DTT, 4% glycerol, room temperature, 30 min; GST-TFs on glutathione beads, 16-mer random dsDNA library, 0.1% formaldehyde crosslink after washing; high values mean tight binding
Holding throughout (settings): protein: recombinant; tags: N-terminal GST; dsDNA, one strand shown

One experiment deals with T1, ELK1 (Homo sapiens, UniProt P19419 1-428).
T1 sequence: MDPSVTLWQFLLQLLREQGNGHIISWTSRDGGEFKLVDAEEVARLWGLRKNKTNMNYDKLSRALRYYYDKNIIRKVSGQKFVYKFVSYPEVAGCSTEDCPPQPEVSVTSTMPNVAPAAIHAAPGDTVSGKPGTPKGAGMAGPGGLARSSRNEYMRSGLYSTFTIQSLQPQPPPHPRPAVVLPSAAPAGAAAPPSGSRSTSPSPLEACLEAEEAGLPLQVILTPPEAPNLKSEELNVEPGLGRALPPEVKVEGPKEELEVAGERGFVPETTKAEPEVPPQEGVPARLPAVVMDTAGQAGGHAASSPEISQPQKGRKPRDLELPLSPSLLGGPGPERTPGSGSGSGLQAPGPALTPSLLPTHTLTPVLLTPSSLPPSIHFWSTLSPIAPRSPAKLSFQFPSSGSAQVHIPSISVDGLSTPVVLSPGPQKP
The method in brief:
(§1)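 GST fusions of human transcription factors were expressed in yeast and captured with glutathione beads. Once given DNA barcodes and pooled alongside a tag-only sample, they were incubated for 30 min at room temperature with 200 nmole of a random double-stranded 16-mer DNA library in Tris/NaCl/DTT/glycerol buffer, then washed, crosslinked (0.1% formaldehyde), proximity-ligated, PCR-amplified and sequenced on an Illumina NextSeq500. The binding signal of each hexamer is its read frequency for a factor divided by its frequency for the tag-only sample.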

The target in another experiment is T2, GABPA (Homo sapiens, UniProt Q06546 1-454).
T2 sequence: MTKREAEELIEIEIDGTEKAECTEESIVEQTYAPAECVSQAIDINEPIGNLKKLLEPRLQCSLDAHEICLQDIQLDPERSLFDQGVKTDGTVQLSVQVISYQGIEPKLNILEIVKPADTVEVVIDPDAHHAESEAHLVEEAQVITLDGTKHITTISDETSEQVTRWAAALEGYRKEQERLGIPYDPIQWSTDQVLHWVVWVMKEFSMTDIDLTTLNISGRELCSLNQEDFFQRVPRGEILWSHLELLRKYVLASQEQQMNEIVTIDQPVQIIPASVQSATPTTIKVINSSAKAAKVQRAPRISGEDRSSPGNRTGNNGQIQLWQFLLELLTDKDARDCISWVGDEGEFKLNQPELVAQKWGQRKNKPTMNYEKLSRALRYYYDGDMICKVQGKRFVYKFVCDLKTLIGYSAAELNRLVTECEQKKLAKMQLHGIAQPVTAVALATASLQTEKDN
The gist of the method: as §1

A further experiment has as its target T3, ERG (Homo sapiens, UniProt P11308 1-479).
T3 sequence: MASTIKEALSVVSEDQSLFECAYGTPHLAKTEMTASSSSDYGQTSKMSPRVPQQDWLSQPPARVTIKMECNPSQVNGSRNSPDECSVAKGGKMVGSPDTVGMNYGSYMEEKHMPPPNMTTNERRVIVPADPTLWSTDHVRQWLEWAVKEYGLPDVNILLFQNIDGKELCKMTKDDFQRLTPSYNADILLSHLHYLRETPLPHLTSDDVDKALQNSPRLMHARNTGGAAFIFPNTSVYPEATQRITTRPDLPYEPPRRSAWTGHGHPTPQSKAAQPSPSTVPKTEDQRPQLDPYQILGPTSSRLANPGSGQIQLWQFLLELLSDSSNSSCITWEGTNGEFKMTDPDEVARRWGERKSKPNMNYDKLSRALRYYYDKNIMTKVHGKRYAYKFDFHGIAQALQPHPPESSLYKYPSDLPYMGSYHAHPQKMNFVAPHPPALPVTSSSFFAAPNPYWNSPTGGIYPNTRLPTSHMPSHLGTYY
The method in brief: as §1

The next experiment concerns the target ELF1 (Homo sapiens, UniProt P32519 1-619). The gist of the method: as §1
Another experiment addresses T4, EHF (Homo sapiens, UniProt Q9NZC4 1-300).
T4 sequence: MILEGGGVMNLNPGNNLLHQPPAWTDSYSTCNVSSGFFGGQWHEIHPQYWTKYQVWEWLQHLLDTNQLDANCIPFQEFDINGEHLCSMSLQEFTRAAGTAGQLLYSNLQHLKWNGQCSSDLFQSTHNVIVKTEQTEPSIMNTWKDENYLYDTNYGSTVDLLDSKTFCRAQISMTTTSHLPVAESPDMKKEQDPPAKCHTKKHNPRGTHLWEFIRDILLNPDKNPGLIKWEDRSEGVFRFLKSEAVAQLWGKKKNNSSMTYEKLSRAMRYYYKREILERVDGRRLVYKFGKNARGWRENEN
The gist of the method:
as §1

Another experiment has as its target SPI1 (Homo sapiens, UniProt P17947 1-270). The method in brief:
as §1

For another experiment, the target named is SPIB (Homo sapiens, UniProt Q01892 1-262). The gist of the method:
as §1

A further experiment concerns the target T5, FEV (Homo sapiens, UniProt Q99581 1-238).
T5 sequence: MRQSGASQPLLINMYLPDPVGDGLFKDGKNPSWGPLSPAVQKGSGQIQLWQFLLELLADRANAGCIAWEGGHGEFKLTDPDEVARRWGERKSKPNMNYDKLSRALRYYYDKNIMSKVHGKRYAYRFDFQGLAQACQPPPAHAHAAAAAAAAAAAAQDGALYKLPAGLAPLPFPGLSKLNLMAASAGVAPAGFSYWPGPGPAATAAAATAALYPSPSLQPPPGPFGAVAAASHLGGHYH
The method in brief:
as §1

For another experiment, the target named is ETV5 (Homo sapiens, UniProt P41161 1-510). The gist of the method: as §1
The target of a further experiment is ELF4 (Homo sapiens, UniProt Q99607 1-663). The method in brief: as §1
Sequence of ELF4 (Q99607 whole entry): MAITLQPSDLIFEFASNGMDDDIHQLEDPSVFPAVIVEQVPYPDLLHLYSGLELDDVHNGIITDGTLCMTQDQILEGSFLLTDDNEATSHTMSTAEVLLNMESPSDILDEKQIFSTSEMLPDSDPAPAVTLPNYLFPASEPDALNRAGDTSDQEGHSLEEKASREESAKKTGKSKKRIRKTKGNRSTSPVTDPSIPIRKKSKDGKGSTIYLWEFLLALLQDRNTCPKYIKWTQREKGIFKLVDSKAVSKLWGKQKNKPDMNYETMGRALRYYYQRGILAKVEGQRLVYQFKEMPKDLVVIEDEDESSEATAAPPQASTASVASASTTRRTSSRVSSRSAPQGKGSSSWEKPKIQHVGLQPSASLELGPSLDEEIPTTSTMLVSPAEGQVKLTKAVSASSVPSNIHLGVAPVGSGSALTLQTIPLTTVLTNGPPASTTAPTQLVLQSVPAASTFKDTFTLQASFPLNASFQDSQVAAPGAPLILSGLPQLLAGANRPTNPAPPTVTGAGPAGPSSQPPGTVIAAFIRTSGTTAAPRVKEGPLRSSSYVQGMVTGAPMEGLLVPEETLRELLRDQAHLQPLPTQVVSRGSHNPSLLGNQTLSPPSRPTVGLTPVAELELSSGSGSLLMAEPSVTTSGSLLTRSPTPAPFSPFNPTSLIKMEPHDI

Sequence of ELF1 (P32519 whole entry): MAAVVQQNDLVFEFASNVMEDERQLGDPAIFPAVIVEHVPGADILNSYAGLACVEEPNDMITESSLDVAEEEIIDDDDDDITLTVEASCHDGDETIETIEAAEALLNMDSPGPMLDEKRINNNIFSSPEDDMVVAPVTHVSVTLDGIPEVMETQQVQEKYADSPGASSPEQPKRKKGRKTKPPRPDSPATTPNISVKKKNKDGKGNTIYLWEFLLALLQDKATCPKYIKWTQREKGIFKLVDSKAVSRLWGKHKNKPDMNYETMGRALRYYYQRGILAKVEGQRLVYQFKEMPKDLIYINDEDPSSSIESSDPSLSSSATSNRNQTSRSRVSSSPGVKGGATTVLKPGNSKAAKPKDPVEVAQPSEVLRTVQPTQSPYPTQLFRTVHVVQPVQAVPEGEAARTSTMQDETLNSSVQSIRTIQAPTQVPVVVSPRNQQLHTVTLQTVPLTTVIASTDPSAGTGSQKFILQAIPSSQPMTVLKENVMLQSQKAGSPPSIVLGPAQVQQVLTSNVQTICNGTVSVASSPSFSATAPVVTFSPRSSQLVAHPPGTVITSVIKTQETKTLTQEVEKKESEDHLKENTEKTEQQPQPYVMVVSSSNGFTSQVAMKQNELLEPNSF
Sequence of ETV5 (P41161 whole entry): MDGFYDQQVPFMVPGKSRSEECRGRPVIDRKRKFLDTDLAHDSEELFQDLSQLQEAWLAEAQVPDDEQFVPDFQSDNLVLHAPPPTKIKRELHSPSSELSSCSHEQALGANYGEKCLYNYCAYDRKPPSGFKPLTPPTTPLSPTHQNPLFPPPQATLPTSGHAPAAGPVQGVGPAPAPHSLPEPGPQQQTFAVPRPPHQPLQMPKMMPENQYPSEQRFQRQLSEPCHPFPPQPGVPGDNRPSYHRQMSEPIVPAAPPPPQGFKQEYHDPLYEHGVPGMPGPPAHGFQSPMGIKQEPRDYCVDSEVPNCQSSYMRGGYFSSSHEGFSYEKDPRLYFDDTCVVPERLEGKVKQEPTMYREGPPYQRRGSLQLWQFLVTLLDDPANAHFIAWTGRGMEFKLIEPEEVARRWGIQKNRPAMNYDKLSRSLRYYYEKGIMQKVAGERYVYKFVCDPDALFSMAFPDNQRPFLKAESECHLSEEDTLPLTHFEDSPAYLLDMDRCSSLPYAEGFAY
Sequence of SPIB (Q01892 whole entry): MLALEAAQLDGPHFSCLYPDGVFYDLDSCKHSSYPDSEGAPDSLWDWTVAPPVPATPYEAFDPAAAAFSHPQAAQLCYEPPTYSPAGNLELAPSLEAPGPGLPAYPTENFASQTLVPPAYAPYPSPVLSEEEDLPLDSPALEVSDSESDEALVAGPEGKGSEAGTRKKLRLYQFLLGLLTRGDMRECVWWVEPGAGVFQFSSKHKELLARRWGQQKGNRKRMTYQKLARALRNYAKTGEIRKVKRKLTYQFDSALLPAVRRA

On to TGTAAC, for which the binding signal in the experiment with ELK1 is 1.21 fold enrichment (6-mer frequency, TF over GST control); with GABPA, 1.09 fold enrichment (6-mer frequency, TF over GST control); in the experiment with ERG, 1.18 fold enrichment (6-mer frequency, TF over GST control); in the experiment with ELF1, 1.28 fold enrichment (6-mer frequency, TF over GST control); in the experiment with EHF, 1.36 fold enrichment (6-mer frequency, TF over GST control); in the experiment with SPI1, 1.36 fold enrichment (6-mer frequency, TF over GST control). The binding signal with SPIB was 1.16 fold enrichment (6-mer frequency, TF over GST control); with FEV, 1.23 fold enrichment (6-mer frequency, TF over GST control); in the experiment with ETV5, 1.24 fold enrichment (6-mer frequency, TF over GST control); with ELF4 it was 1.2 fold enrichment (6-mer frequency, TF over GST control).

The values above are taken from paper PMC7862700, “An all-to-all approach to the identification of sequence-specific readers for epigenetic DNA modifications on cytosine”.
